Reference: PMC7862700, “An all-to-all approach to the identification of sequence-specific readers for epigenetic DNA modifications on cytosine”

Assays:
Test in all cases: DAPPL (digital affinity profiling via proximity ligation, sequencing); 10 mM Tris-HCl pH 7.5, 50 mM NaCl, 1 mM DTT, 4% glycerol, room temperature, 30 min; GST-TFs on glutathione beads, 16-mer random dsDNA library, 0.1% formaldehyde crosslink after washing; high values mean tight binding
Details in all cases: protein: recombinant; tags: N-terminal GST; dsDNA, one strand shown
FLI1 = biological target: T1, FLI1 (Homo sapiens, UniProt Q01543 1-452)
T1 sequence: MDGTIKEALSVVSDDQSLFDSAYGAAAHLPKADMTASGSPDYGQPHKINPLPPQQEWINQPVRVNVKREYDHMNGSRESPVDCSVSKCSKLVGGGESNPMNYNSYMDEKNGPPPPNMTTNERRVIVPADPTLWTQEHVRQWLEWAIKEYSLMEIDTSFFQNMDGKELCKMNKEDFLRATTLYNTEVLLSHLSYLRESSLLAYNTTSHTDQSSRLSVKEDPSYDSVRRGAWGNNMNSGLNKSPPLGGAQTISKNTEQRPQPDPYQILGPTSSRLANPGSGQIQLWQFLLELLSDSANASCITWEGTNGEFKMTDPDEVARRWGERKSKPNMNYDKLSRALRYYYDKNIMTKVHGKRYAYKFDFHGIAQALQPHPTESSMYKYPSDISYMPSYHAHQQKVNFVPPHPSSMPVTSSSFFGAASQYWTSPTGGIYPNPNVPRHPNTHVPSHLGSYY
In short: (§1)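 Pools were built from human transcription factors expressed in yeast as GST fusions, captured on glutathione beads and DNA-barcoded, along with a tag-only sample. Incubation with 200 nmole of a 16-mer random double-stranded DNA library lasted 30 min at room temperature in Tris/NaCl/DTT/glycerol buffer, and was followed by washing, 0.1% formaldehyde crosslinking, proximity ligation, PCR amplification and Illumina NextSeq500 sequencing. Binding signal is the quotient of each hexamer's read frequency for a factor and its frequency for the tag-only sample.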

ELK1 = biological target: T2, ELK1 (Homo sapiens, UniProt P19419 1-428)
T2 sequence: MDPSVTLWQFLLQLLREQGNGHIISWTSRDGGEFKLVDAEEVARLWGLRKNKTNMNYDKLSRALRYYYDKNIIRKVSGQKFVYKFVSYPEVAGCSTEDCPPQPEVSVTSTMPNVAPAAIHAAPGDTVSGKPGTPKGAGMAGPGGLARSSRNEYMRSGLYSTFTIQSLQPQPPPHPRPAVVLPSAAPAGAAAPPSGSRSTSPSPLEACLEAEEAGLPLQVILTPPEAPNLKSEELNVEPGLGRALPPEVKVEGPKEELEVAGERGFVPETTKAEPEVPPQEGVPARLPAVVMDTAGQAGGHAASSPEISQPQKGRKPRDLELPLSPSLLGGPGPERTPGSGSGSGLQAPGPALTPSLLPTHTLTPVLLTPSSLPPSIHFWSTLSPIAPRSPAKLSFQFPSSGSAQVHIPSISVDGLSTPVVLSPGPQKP
In short: as §1

GABPA = biological target: T3, GABPA (Homo sapiens, UniProt Q06546 1-454)
T3 sequence: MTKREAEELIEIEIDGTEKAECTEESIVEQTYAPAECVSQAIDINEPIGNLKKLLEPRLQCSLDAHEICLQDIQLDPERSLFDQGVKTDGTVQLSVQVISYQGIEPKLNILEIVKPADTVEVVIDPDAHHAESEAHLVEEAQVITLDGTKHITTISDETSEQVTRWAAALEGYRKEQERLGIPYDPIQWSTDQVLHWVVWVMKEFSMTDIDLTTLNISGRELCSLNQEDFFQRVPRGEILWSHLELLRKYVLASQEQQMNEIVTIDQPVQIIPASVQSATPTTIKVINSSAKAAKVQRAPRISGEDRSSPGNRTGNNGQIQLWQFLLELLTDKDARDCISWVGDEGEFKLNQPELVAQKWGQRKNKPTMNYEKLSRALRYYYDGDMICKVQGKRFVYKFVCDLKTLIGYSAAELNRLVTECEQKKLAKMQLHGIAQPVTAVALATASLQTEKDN
In short: as §1

ERG = biological target: T4, ERG (Homo sapiens, UniProt P11308 1-479)
T4 sequence: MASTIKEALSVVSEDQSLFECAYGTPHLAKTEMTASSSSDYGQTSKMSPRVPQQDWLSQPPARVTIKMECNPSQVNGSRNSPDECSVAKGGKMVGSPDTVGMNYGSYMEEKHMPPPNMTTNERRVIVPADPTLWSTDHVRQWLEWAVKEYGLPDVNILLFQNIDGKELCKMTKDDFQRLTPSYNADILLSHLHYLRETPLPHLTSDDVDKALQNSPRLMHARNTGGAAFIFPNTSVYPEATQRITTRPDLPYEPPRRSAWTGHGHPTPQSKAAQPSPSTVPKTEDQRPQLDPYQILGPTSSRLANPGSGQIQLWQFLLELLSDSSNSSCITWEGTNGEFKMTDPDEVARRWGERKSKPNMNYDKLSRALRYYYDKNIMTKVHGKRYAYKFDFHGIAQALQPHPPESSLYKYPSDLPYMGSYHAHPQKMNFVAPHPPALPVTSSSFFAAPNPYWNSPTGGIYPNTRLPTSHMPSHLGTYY
In short: as §1

ELF1 = ELF1 (Homo sapiens, UniProt P32519 1-619)
In short: as §1

EHF = biological target: T5, EHF (Homo sapiens, UniProt Q9NZC4 1-300)
T5 sequence: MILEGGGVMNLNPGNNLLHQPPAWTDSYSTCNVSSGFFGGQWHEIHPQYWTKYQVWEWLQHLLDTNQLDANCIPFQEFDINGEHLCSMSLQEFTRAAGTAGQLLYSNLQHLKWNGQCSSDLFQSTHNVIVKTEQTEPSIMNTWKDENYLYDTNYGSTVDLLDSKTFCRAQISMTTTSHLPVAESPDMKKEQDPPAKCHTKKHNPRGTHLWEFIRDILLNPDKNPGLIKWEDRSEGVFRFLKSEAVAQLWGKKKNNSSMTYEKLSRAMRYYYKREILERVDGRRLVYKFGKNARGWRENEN
In short: as §1

SPI1 = SPI1 (Homo sapiens, UniProt P17947 1-270)
In short: as §1

SPIB = SPIB (Homo sapiens, UniProt Q01892 1-262)
In short: as §1

ELK3 = biological target: T6, ELK3 (Homo sapiens, UniProt P41970 1-407)
T6 sequence: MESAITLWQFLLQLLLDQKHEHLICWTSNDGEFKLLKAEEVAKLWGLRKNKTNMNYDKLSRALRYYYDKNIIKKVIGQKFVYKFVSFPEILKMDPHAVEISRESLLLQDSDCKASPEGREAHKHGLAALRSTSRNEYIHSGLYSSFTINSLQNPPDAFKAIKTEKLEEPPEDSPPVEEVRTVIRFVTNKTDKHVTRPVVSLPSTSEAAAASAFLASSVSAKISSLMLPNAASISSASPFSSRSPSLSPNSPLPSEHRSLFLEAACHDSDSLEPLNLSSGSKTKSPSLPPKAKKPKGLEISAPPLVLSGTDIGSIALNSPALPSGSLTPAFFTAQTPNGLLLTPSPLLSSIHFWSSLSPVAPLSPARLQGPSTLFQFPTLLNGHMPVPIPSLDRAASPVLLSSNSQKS
In short: as §1

Chain of SPIB (Q01892 whole entry): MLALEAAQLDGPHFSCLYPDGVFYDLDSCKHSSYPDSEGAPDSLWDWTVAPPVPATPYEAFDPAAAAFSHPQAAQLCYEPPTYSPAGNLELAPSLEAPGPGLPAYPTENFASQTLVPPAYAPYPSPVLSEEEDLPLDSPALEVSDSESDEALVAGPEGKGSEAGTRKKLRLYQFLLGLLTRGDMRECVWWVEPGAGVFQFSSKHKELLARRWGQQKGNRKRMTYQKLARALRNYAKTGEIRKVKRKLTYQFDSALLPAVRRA
Chain of ELF1 (P32519 whole entry): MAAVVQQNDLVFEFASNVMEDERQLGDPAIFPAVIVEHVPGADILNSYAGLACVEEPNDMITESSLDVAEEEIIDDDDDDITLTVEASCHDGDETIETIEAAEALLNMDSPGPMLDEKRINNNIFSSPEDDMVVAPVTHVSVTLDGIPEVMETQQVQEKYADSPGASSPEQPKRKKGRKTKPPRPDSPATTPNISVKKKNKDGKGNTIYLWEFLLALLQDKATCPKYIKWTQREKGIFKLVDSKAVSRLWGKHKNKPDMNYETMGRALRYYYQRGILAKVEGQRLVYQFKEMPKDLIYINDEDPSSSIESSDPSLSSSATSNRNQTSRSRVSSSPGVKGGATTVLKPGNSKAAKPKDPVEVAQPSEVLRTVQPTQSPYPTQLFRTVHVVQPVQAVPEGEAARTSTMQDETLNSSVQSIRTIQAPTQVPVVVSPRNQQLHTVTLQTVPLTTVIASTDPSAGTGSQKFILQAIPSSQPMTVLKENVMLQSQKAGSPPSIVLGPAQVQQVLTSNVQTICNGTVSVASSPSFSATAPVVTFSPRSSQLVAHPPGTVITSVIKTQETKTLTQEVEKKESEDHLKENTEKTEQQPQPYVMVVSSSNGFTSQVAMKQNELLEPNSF

Sequence	binding signal (FLI1)	binding signal (ELK1)	binding signal (GABPA)	binding signal (ERG)	binding signal (ELF1)	binding signal (EHF)	binding signal (SPI1)	binding signal (SPIB)	binding signal (ELK3)
TCACTA	1.21 fold enrichment (6-mer frequency, TF over GST control)	1.22 fold enrichment (6-mer frequency, TF over GST control)	1.17 fold enrichment (6-mer frequency, TF over GST control)	1.17 fold enrichment (6-mer frequency, TF over GST control)	1.21 fold enrichment (6-mer frequency, TF over GST control)	1.17 fold enrichment (6-mer frequency, TF over GST control)	1.23 fold enrichment (6-mer frequency, TF over GST control)	1.25 fold enrichment (6-mer frequency, TF over GST control)	–
CATAAC	1.09 fold enrichment (6-mer frequency, TF over GST control)	1.2 fold enrichment (6-mer frequency, TF over GST control)	1.15 fold enrichment (6-mer frequency, TF over GST control)	1.1 fold enrichment (6-mer frequency, TF over GST control)	1.22 fold enrichment (6-mer frequency, TF over GST control)	1.09 fold enrichment (6-mer frequency, TF over GST control)	1.16 fold enrichment (6-mer frequency, TF over GST control)	1.13 fold enrichment (6-mer frequency, TF over GST control)	1.18 fold enrichment (6-mer frequency, TF over GST control)
GTTAAT	1.14 fold enrichment (6-mer frequency, TF over GST control)	1.19 fold enrichment (6-mer frequency, TF over GST control)	1.06 fold enrichment (6-mer frequency, TF over GST control)	1.1 fold enrichment (6-mer frequency, TF over GST control)	1.03 fold enrichment (6-mer frequency, TF over GST control)	1.16 fold enrichment (6-mer frequency, TF over GST control)	1.1 fold enrichment (6-mer frequency, TF over GST control)	1.15 fold enrichment (6-mer frequency, TF over GST control)	1.12 fold enrichment (6-mer frequency, TF over GST control)
CGACAT	1.37 fold enrichment (6-mer frequency, TF over GST control)	1.23 fold enrichment (6-mer frequency, TF over GST control)	1.25 fold enrichment (6-mer frequency, TF over GST control)	1.31 fold enrichment (6-mer frequency, TF over GST control)	1.25 fold enrichment (6-mer frequency, TF over GST control)	1.26 fold enrichment (6-mer frequency, TF over GST control)	1.27 fold enrichment (6-mer frequency, TF over GST control)	1.3 fold enrichment (6-mer frequency, TF over GST control)	1.4 fold enrichment (6-mer frequency, TF over GST control)
CGATAA	1.12 fold enrichment (6-mer frequency, TF over GST control)	1.02 fold enrichment (6-mer frequency, TF over GST control)	1.06 fold enrichment (6-mer frequency, TF over GST control)	1.09 fold enrichment (6-mer frequency, TF over GST control)	1.08 fold enrichment (6-mer frequency, TF over GST control)	1.03 fold enrichment (6-mer frequency, TF over GST control)	1.08 fold enrichment (6-mer frequency, TF over GST control)	1.19 fold enrichment (6-mer frequency, TF over GST control)	1.2 fold enrichment (6-mer frequency, TF over GST control)
AAATTC	1.31 fold enrichment (6-mer frequency, TF over GST control)	1.31 fold enrichment (6-mer frequency, TF over GST control)	1.4 fold enrichment (6-mer frequency, TF over GST control)	1.24 fold enrichment (6-mer frequency, TF over GST control)	1.31 fold enrichment (6-mer frequency, TF over GST control)	1.32 fold enrichment (6-mer frequency, TF over GST control)	1.26 fold enrichment (6-mer frequency, TF over GST control)	1.33 fold enrichment (6-mer frequency, TF over GST control)	1.42 fold enrichment (6-mer frequency, TF over GST control)
CAATAG	1.07 fold enrichment (6-mer frequency, TF over GST control)	1.07 fold enrichment (6-mer frequency, TF over GST control)	1.22 fold enrichment (6-mer frequency, TF over GST control)	1.04 fold enrichment (6-mer frequency, TF over GST control)	1.07 fold enrichment (6-mer frequency, TF over GST control)	1.13 fold enrichment (6-mer frequency, TF over GST control)	1.04 fold enrichment (6-mer frequency, TF over GST control)	1.08 fold enrichment (6-mer frequency, TF over GST control)	1.13 fold enrichment (6-mer frequency, TF over GST control)
ACTCGA	1.35 fold enrichment (6-mer frequency, TF over GST control)	1.48 fold enrichment (6-mer frequency, TF over GST control)	1.44 fold enrichment (6-mer frequency, TF over GST control)	1.22 fold enrichment (6-mer frequency, TF over GST control)	1.49 fold enrichment (6-mer frequency, TF over GST control)	1.14 fold enrichment (6-mer frequency, TF over GST control)	1.26 fold enrichment (6-mer frequency, TF over GST control)	1.24 fold enrichment (6-mer frequency, TF over GST control)	1.27 fold enrichment (6-mer frequency, TF over GST control)
GAAGTG	1.46 fold enrichment (6-mer frequency, TF over GST control)	1.7 fold enrichment (6-mer frequency, TF over GST control)	1.49 fold enrichment (6-mer frequency, TF over GST control)	1.87 fold enrichment (6-mer frequency, TF over GST control)	1.52 fold enrichment (6-mer frequency, TF over GST control)	1.71 fold enrichment (6-mer frequency, TF over GST control)	2.8 fold enrichment (6-mer frequency, TF over GST control)	1.61 fold enrichment (6-mer frequency, TF over GST control)	1.75 fold enrichment (6-mer frequency, TF over GST control)
CGACCT	1.44 fold enrichment (6-mer frequency, TF over GST control)	1.44 fold enrichment (6-mer frequency, TF over GST control)	1.54 fold enrichment (6-mer frequency, TF over GST control)	1.46 fold enrichment (6-mer frequency, TF over GST control)	1.6 fold enrichment (6-mer frequency, TF over GST control)	1.39 fold enrichment (6-mer frequency, TF over GST control)	1.4 fold enrichment (6-mer frequency, TF over GST control)	1.63 fold enrichment (6-mer frequency, TF over GST control)	1.7 fold enrichment (6-mer frequency, TF over GST control)
TTTAAT	1.4 fold enrichment (6-mer frequency, TF over GST control)	1.28 fold enrichment (6-mer frequency, TF over GST control)	1.29 fold enrichment (6-mer frequency, TF over GST control)	1.27 fold enrichment (6-mer frequency, TF over GST control)	1.29 fold enrichment (6-mer frequency, TF over GST control)	1.35 fold enrichment (6-mer frequency, TF over GST control)	1.23 fold enrichment (6-mer frequency, TF over GST control)	1.35 fold enrichment (6-mer frequency, TF over GST control)	1.36 fold enrichment (6-mer frequency, TF over GST control)
GAAGTT	1.76 fold enrichment (6-mer frequency, TF over GST control)	1.66 fold enrichment (6-mer frequency, TF over GST control)	1.63 fold enrichment (6-mer frequency, TF over GST control)	1.77 fold enrichment (6-mer frequency, TF over GST control)	1.61 fold enrichment (6-mer frequency, TF over GST control)	1.72 fold enrichment (6-mer frequency, TF over GST control)	2.02 fold enrichment (6-mer frequency, TF over GST control)	1.72 fold enrichment (6-mer frequency, TF over GST control)	1.62 fold enrichment (6-mer frequency, TF over GST control)
CGTATC	1.2 fold enrichment (6-mer frequency, TF over GST control)	1.3 fold enrichment (6-mer frequency, TF over GST control)	1.29 fold enrichment (6-mer frequency, TF over GST control)	1.28 fold enrichment (6-mer frequency, TF over GST control)	1.23 fold enrichment (6-mer frequency, TF over GST control)	1.25 fold enrichment (6-mer frequency, TF over GST control)	1.11 fold enrichment (6-mer frequency, TF over GST control)	1.2 fold enrichment (6-mer frequency, TF over GST control)	1.21 fold enrichment (6-mer frequency, TF over GST control)
TCCGGG	1.54 fold enrichment (6-mer frequency, TF over GST control)	1.55 fold enrichment (6-mer frequency, TF over GST control)	1.35 fold enrichment (6-mer frequency, TF over GST control)	1.56 fold enrichment (6-mer frequency, TF over GST control)	1.48 fold enrichment (6-mer frequency, TF over GST control)	1.48 fold enrichment (6-mer frequency, TF over GST control)	1.4 fold enrichment (6-mer frequency, TF over GST control)	1.65 fold enrichment (6-mer frequency, TF over GST control)	1.46 fold enrichment (6-mer frequency, TF over GST control)
